SSB-PriA inh – K. pneumoniae PriA-SSBct interaction inhibition; AID 1272365; AlphaScreen SSBct-PriA binding, biotinylated peptide; inhibition, % at 33 µM; actives 0.6% (n = 430,000); in the data active = inhibition mostly above about 37%, no sharp cut-off; inactive = mostly below about 20%;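 also: plate controls were negative control peptide for no effect and reference peptide for full effect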
3CLpro inhibitor – SARS-CoV 3CLpro protease inhibition. actives 0.14% (n = 290,000). AID 1706. inhibition, % at 6 µM. P0C6X7. recombinant SARS-CoV 3CLpro, quenched FRET peptide cleavage; in the data active = inhibition above about 12%
BJeLR lethal – BJeLR cell viability loss; BJeLR (HRASV12) viability, CellTiter-Glo ATP luminescence, 48 h; inhibition, % (no concentration beside the values); actives 0.17% (n = 300,000); in the data active = inhibition above about 50%
Numbers without * were called inactive; i = inactive; · = not tested or not shown; + = active, no number; ! = not confirmed by another sample. Hits are enriched below; roughly 0.78% of the tested compounds scored in any of these assays.

SMILES | SSB-PriA inh | 3CLpro inhibitor | BJeLR lethal
O=C(CSc1cccc2cccnc12)NCCc1ccc(Cl)cc1 | 77* | · | ·
O=S(=O)(NCCn1ccnc1-c1ncccn1)c1ccc2c(c1)CCCC2 | 96* | · | ·
Oc1ccc(COc2cccc3cccnc23)c2cccnc12 | 32 | · | ·
CN(C1CCCC1)C1CCN(C(=O)CNC(=O)/C=C/c2ccccc2)CC1 | -5 | -1 | -7
Cc1cccc(NC(=O)c2ccn(C)n2)c1C | 8 | · | ·
CCCC[N+]1=C(C)c2cccc3c(Cl)ccc1c23 | -25 | · | ·
O=C(C1=NNc2ccc(Cl)cc2S1(=O)=O)N1CCOCC1 | -8 | · | ·
CCN(CC)Cc1cc(Nc2c3ccccc3nc3c4ccccc4n(C)c23)cc(CN(CC)CC)c1O | 51* | · | ·
CCNC(=S)NNC(=O)c1cc(-c2cccc(OC)c2)nc2ccccc12 | -5 | 6 | 10
CCCN1CCCc2cc(CCNC(=O)CC(C)(C)C)ccc21 | 58* | · | ·
COc1cccc2c(N)ccnc12 | -3 | · | ·
CS(=O)(=O)c1ccc(C(=O)Nc2nc(-c3ccccn3)cs2)cc1 | 75* | · | ·
O=S(=O)(c1ccc(Cl)c(Cl)c1)c1snnc1-c1ccccc1 | -7 | 7 | 53*
CCCOCc1ccc(O)c2ncccc12 | 54* | 4 | 11
O=C(CCS(=O)(=O)c1ccccc1)Nc1sccc1-c1nc(C2CC2)no1 | -2 | · | ·
O=C(Cc1ccc(NC(=O)c2cccs2)cc1)NCc1cccs1 | -6 | · | ·
Cc1nc(N2CCN(S(C)(=O)=O)CC2)cc(C(F)(F)F)n1 | -5 | · | ·
Cc1cccc(NC(=O)c2ccc(=O)n(Cc3ccc(F)cc3)n2)n1 | -5 | · | ·
Oc1ccccc1N=Nc1nc(-c2ccccc2)c(-c2ccccc2)[nH]1 | 14 | -2 | 67*
O=C1C(Nc2ccccc2)=C(N2CCCCC2)C(=O)c2ccccc21 | -16 | -1 | 5
CCn1c(SCC(=O)Nc2ccc(F)cc2F)nnc1-c1cn(C)nc1OC | 3 | · | ·
O=C(O)c1ccc(CN2C(=O)c3cccc4c([N+](=O)[O-])ccc(c34)C2=O)cc1 | 3 | 3 | 73*
CCCN1CCCc2cc(CCNC(=O)c3cccc(C)c3)ccc21 | 59* | · | ·
CCCCc1ccc(NC(=O)/C=C2\SC(=O)NC2=O)cc1 | 5 | · | ·
Oc1ccc(CNc2ccccc2C(F)(F)F)c2cccnc12 | 44 | · | ·
SMILES | SSB-PriA inh | 3CLpro inhibitor | BJeLR lethal
COc1ccc(C)cc1NC(=O)CSc1nnc(-c2ccccn2)n1Cc1ccco1 | -3 | 6 | -7
Oc1c(Cl)cc(CN2CCCCC2)c2cccnc12 | · | -9 | 39
O=C(O)c1cccn(Cc2cccc([N+](=O)[O-])c2)c1=O | 8 | · | ·
Cn1c(NC(=O)CCc2ccccc2)cc(=O)n(C)c1=O | 46* | 1 | 2
O=Cc1ccc(Sc2ncccn2)o1 | 0 | 2 | ·
Nn1c(-c2ccccc2)n[nH]c1=S | 5 | · | ·
CC1CCC(N2CCN(c3ccc([N+](=O)[O-])cc3)CC2)CC1 (stereo unspecified) | 6 | 2 | -2
COc1ccc(-c2csc(NC(=O)c3ccoc3C)n2)cc1 | -4 | 1 | 1
O=C(CN1C(=O)CCC1=O)Nc1nc(-c2ccccn2)cs1 | 51* | 3 | -3
CCn1nc(C)c(/C=C2/SC(=S)NC2=O)c1C | -6 | · | ·
CC(=O)Nc1cccc(C(=O)Nc2nc(-c3ccccn3)cs2)c1 | 67* | · | ·
Cn1cccc(C(=O)N2CCC(Oc3ccc(C(F)(F)F)cn3)CC2)c1=O | -7 | · | ·
O=C(COc1ccccc1Cl)Nc1nnc(S(=O)(=O)N2CCCCCC2)s1 | 100* | -1 | 5
COCCNC(=O)C(c1ccc(C)o1)N(Cc1ccc(OC)cc1)C(=O)Cn1nnc2ccccc21 (stereo unspecified) | -10 | -1 | 2
CCCN1CCCc2cc(CCNC(=O)c3cccc(Cl)c3)ccc21 | 48 | · | ·
O=S(=O)(NC[C@H]1CCCO1)c1ccc(Cl)c2ccccc12 | -24 | · | ·
Clc1ccc(-c2nnc3sc(-c4ccccn4)nn23)cc1 | 48 | -1 | ·
CC(CC(=O)Nc1nc(-c2ccccn2)cs1)NC(=O)c1ccccc1 (stereo unspecified) | 75* | · | ·
CC1=NN(c2ccccc2)C(=O)C1N=Nc1ccccc1 (stereo unspecified) | 31 | 0 | -7
N#Cc1nc(COc2ccc(Br)cc2)oc1N1CCCCC1 | 104* | · | ·
Cc1nc(N)nc(N)c1CCCc1ccc(Cl)c(Cl)c1 | 2 | · | 57*
CCc1ccc(NS(=O)(=O)c2ccc3[nH]cc(C(=O)N4CCc5ccccc54)c(=O)c3c2)cc1 | 4 | 6 | 5
O=C(CNCc1ccccn1)N1CCc2ccccc2C1 | 78* | 2 | 4
Brc1cccnc1OC1CCNCC1 | -18 | · | ·
CN1C=CC=C/C1=C(/C#N)c1nc2ccccc2[nH]1 | -11 | · | ·
SMILES | SSB-PriA inh | 3CLpro inhibitor | BJeLR lethal
O=C(NC1CC1)c1csc(Nc2ccc(OC(F)F)cc2)n1 | 1 | · | ·
COc1ccc(S(=O)(=O)[C@@H](CNC(=O)c2ccc(Br)o2)c2ccco2)cc1 | -3 | · | ·
Cc1ccc(-n2ncc3c(=O)[nH]c(SCC(=O)N4CCC(C)CC4)nc32)cc1C | 86* | 0 | ·
Cc1nc2cc(-c3ccccc3)sc2c(=O)n1N | -8 | 3 | 79*
COc1ccccc1N1CCN(S(=O)(=O)c2ccc3c4c(cccc24)C(=O)N3C)CC1 | · | 2 | -5
CO/N=C/c1ccc(N2CCN(C)CC2)c([N+](=O)[O-])c1 | + | · | ·
CCCNC(=O)CSc1ccc(NC(=O)C(C)C)nn1 | -4 | · | ·
CCCn1ccc2c(OCC(=O)NCCc3ccc(OC)c(OC)c3)cccc2c1=O | -3 | · | ·
CCc1nnc(NC(=O)c2ccc(Cl)nc2)s1 | -13 | -4 | -6
O=c1c2ccccc2nc(SCc2nc(-c3ccc4c(c3)OCO4)no2)n1CCc1ccccc1 | 1 | · | ·
O=S(=O)(NCC(c1ccco1)N1CCc2ccccc21)c1ccccc1 (stereo unspecified) | 25*! | · | 3
CCCCn1c(NC(=O)c2ccc(F)cc2)c(C#N)c2nc3ccccc3nc21 | · | · | -3
COc1cn(CC(=O)Nc2ccc(C)c(Cl)c2)c(CN2CCCCCC2)cc1=O | 6 | · | ·
O=C(Nc1c2c(nn1-c1nc3ccccc3s1)CCC2)C1=COCCO1 | -11 | · | ·
CCC(C)/C=C(C)/C=C/C1=CC2=C(Cl)C(=O)C(C)(OC(C)=O)C(=O)C2=CO1 (stereo unspecified) | 45* | 1 | 6
COc1ccc(-c2ccc(N3CCN(C(=O)Cc4cccs4)CC3)nn2)cc1 | -13 | · | ·
CCCC(=O)Nc1ccc(-c2csc(N/N=C/c3ccncc3)n2)cc1 | i | · | ·
Oc1ccccc1/C=N/Nc1nccnc1Cl | · | 2 | 31
Cn1cccc1C=NNC(=O)c1cc2ccccc2cc1O | 43* | · | ·
